According to PubChem BioAssay AID2284334 (EPA ToxCast):
Inconclusive results are not listed. The source made the active and inactive calls. How the source made its calls: active means hit-call score of the fitted dose curve at least 0.9, where 1 is the maximum; inconclusive means response in the unintended direction; inactive means score below 0.9.

Biological target: human Peroxisome Proliferator-activated Receptor alpha (PPARa), PPARA (gene 5465) (UniProt Q07869)
Experiment: ATG_hPPARa_EcoTox2: Attagene TRANS-FACTORIAL EcoTox-2 HepG2 Assay for human Peroxisome Proliferator-activated Receptor alpha (PPARa)
Experimental: ATG_EcoTox2 is a cell-based, multiplexed assay created by modifying the existing Attagene TRANS-FACTORIAL system to include a panel of nuclear receptors from some or all the following species: human (Homo sapiens), african clawed frog (Xenopus laevis), rainbow trout (Oncorhynchus mykiss), japanese medaka (Oryzias latipes), and zebrafish (Danio rerio). The ECOTOX2-FACTORIAL format uses HepG2, a human liver cell line, with measurements taken at 24 hours after chemical dosing in a 24-well plate. ATG_hPPARa_EcoTox2 is one of 29 assay components calculated in the ATG_EcoTox2 assay. It is designed to make measurements of mRNA induction, a form of inducible reporter, as detected with fluorescence intensity signals by Reverse transcription polymerase chain reaction (RT-PCR) and Capillary electrophoresis technology.The assay endpoint ATG_hPPARa_EcoTox2 was analyzed in the positive analysis fitting direction relative to DMSO as the negative control and baseline of activity. Using a type of inducible reporter, measures of mRNA for gain-of-signal activity can be used to understand the reporter gene at the transcription factor-level as they relate to the gene PPARa. Furthermore, this assay endpoint can be referred to as a primary readout, because this assay has produced multiple assay endpoints where this one serves a reporter gene function. […]

Sequence of human Peroxisome Proliferator-activated Receptor alpha (PPARa), PPARA (gene 5465) (Q07869 whole entry, looked up): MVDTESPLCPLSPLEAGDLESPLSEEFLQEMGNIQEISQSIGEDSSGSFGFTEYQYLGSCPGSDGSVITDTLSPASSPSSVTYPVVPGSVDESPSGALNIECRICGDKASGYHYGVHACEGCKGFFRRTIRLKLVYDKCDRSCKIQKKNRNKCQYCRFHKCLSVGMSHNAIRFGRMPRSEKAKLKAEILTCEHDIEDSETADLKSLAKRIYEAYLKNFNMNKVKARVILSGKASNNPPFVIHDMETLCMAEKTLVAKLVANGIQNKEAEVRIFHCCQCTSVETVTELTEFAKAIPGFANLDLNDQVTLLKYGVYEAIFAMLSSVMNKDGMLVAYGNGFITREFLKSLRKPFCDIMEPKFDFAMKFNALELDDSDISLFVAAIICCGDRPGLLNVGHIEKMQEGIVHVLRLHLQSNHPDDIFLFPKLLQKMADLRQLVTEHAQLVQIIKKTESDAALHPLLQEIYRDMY

Compound | AC50
O=S(=O)(O)C(F)(F)C(F)(F)C(F)(F)C(F)(F)C(F)(F)C(F)(F)F | 23 µM (active)
O=C(O)C(F)(F)C(F)(F)C(F)(F)C(F)(F)C(F)(F)C(F)(F)C(F)(F)F | 11.4 µM (active)
